Results on 40 compounds are retold here after PubChem BioAssay (NCATS).

Results filed as inconclusive are left out. A number with no mark means an inactive call. Active and inactive are the calls of the source. Calls come from the whole dose curve; as a rule, active = well fitted curve in the direction sought with a large enough effect; inconclusive = small, poorly fitted or top-dose-only effect, or another doubt; inactive = no such curve, though single readings can be large; an effect the other way counts as inactive or inconclusive.

Assay [1] can be described thus: NS1 protein of Zika virus - qHTS assay to identify small molecule inhibitors in human HEK 293 cells (AID 1347053).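 Note: series mostly up to about 46 µM; plate controls were infected untreated cells for no effect and uninfected cells for full effect; nearly all actives have a fitted effect of over 55% in size.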 The method in brief:
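HEK 293; 20 h pre-culture, 37 C/5% CO2; cpd 1 h pre-infection; ZIKV MR766, MOI = 0.5, 24 h, 37 C; TR-FRET NS1 readout (two anti-NS1 Abs); norm. to no-virus vs infected.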
For orientation: In qHTS, concentration-response curves come from the screen itself.

Assay [2] is described as follows: qHTS of pediatric cancer cell lines to identify multiple opportunities for drug repurposing: Primary screen for TC32 cells (AID 1347089). Note: % is set by controls: 0 for no effect and ±100 for the full control effect; nearly all actives have a fitted effect of over 60% in size. The method in brief:
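In the primary qHTS, MIPE compounds were tested at 11 concentrations (0.78 nM to 46 µM) and NPC compounds at 8 (0.59 nM to 46 µM) on TC32 cells for 48 h. CellTiter-Glo luminescence gave viability.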

Assay [3] in a line: qHTS of pediatric cancer cell lines to identify multiple opportunities for drug repurposing: Primary screen for DAOY cells (AID 1347090).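 Note: series mostly up to about 46 µM; plate controls were DMSO for no effect and bortezomib for full effect; nearly all actives have a fitted effect of over 55% in size.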 In short, it runs like this: (§1)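 Eight- or eleven-point concentration series, 48 h treatment at 37 degrees C in growth media; readout CellTiter-Glo luminescence. Potency and efficacy were taken from the concentration-response curves.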
Assay [4] is described as follows: qHTS of pediatric cancer cell lines to identify multiple opportunities for drug repurposing: Primary screen for SJ-GBM2 cells (AID 1347091).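 For activity change, negative = cytotoxic: plate controls were DMSO neutral control for no effect and bortezomib for full effect.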 Note: potency is the fitted concentration of half-maximal effect. In short, it runs like this: as §1
A short description of assay [5]: qHTS of pediatric cancer cell lines to identify multiple opportunities for drug repurposing: Primary screen for A673 cells (AID 1347092). Note: % is set by controls: 0 for no effect and ±100 for the full control effect; nearly all actives have a fitted effect of over 45% in size. The method in brief: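 48 h compound exposure, A673, 500-1,000 cells/well, 37 degrees C/5% CO2. MIPE: 11-point, 0.78 nM-46 µM; NPC: 8-point, 0.59 nM-46 µM (final). Readout CellTiter-Glo luminescence after 15 min RT.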

For `O=C(c1ccccc1)c1ccccc1`, the Potency entry in assay [1], in assay [2], in assay [3], in assay [4] and in assay [5] was “inactive” each time.
On to `CC(C)C(=O)Nc1cccc(C(F)(F)F)c1`, for which the Potency entry in assay [1], in assay [2], in assay [3], in assay [4] and in assay [5] was “inactive” in each case.
Regarding `CN1Cc2cc(C(=O)N3CCC(C4CCNCC4)CC3)ccc2N[C@@H](CC(=O)O)C1=O`, the Potency entry in assay [1], in assay [2], in assay [3], in assay [4] and in assay [5] was “inactive” in each case.
`O=C1CC[C@H](C(=O)N2CCCCC2)N1`: the Potency entry in assay [1], in assay [2], in assay [3], in assay [4] and in assay [5] was “inactive” throughout.
For `CC(=O)OCC(=O)[C@@]1(O)[C@H](OC(C)=O)C[C@H]2[C@@H]3CCC4=CC(=O)C=C[C@]4(C)[C@@]3(F)[C@@H](O)C[C@@]21C`, the Potency result in assay [1], in assay [2], in assay [4] and in assay [5] was “inactive” each time.
`Nc1ccc(C(=O)OCC(O)CO)cc1` (stereo not drawn): the Potency entry in assay [1], in assay [2], in assay [4] and in assay [5] was “inactive” each time.
Consider `OCCOCCN1CCN(C(c2ccccc2)c2ccc(Cl)cc2)CC1` (stereo not drawn), for which the Potency entry in assay [1], in assay [2], in assay [4] and in assay [5] was “inactive” in each case.
In the case of `Nc1ccc2c(c1)CN1C(=O)c3ccccc3C1=N2`, the Potency entry in assay [1], in assay [2] and in assay [4] was “inactive” throughout.
With `Cc1cc(O)c(C)c(C)c1O`, the Potency result in assay [1], in assay [2] and in assay [4] was “inactive” in each case.
For the compound `CC1CN(c2cc3c(cc2F)c(=O)c(C(=O)O)cn3-c2ccc(F)cc2F)CCN1` (stereo not drawn), the activity change, negative = inhibition in assay [1] was -15.5% [at 4.81 µM]. Further, the activity change, negative = cytotoxic is -4% [at 4.81 µM] in assay [2], 78.3% [at 4.84 µM] in assay [4] and -9.43% [at 4.84 µM] in assay [5].
Consider `O=C(CS(=O)Cc1ccco1)NC/C=C\COc1cc(CN2CCCCC2)ccn1` (stereo not drawn), for which the Potency result in assay [1], in assay [2], in assay [4] and in assay [5] was “inactive” throughout.
Turning to `CC(=O)CC/C=C(\C)CC/C=C(\C)CC/C=C(\C)CCC=C(C)C`, the Potency result in assay [1], in assay [2], in assay [4] and in assay [5] was “inactive” each time.
Regarding `COc1ccccc1N1CCN(CC(O)COc2cc(OC)c(OC)c(OC)c2)CC1` (stereo not drawn), the Potency result in assay [1], in assay [2], in assay [4] and in assay [5] was “inactive” in each case.
For the compound `Cc1oc(-c2ccccc2)nc1CCC(=O)c1ccc(CC2SC(=O)NC2=O)cc1` (stereo not drawn), the Potency entry in assay [1], in assay [2], in assay [4] and in assay [5] was “inactive” each time.
Take `O=C(OCC(O)CO)c1ccccc1Nc1ccnc2c(C(F)(F)F)cccc12` (stereo not drawn): the Potency entry in assay [1], in assay [2], in assay [4] and in assay [5] was “inactive” each time.
Take `O=C1Nc2ccccc2C1(c1ccc(O)cc1)c1ccc(O)cc1`: the Potency result in assay [1], in assay [2], in assay [4] and in assay [5] was “inactive” each time.
Turning to `CCCCN(CCN(CCCC)C(=O)N1CCOCC1)C(=O)N1CCOCC1`, the Potency entry in assay [1], in assay [2] and in assay [4] was “inactive” each time.
For the compound `CCCc1ncc(C(=O)O)s1`, the Potency entry in assay [1], in assay [2], in assay [4] and in assay [5] was “inactive” throughout.
On to `CCOC(=O)N1CCC(n2c(=O)[nH]c3cc(Cl)ccc32)CC1`, for which the Potency result in assay [1], in assay [2] and in assay [4] was “inactive” throughout.
Take `Cc1ccc(C(=O)Oc2ccc(C(O)CNC(C)(C)C)cc2OC(=O)c2ccc(C)cc2)cc1` (stereo not drawn): the Potency entry in assay [1], in assay [2] and in assay [4] was “inactive” in each case.
As for `C=CCNc1nc(NCC=C)nc(N2CCN(C(c3ccc(F)cc3)c3ccc(F)cc3)CC2)n1`, the Potency entry in assay [1], in assay [2] and in assay [4] was “inactive” each time.
Take `Cc1ccc(Cl)c(OCC(O)CNC(C)(C)C)c1` (stereo not drawn): the Potency result in assay [1], in assay [2], in assay [4] and in assay [5] was “inactive” each time.
With `C[C@@H](O[C@H]1OCCN(Cc2n[nH]c(=O)[nH]2)[C@H]1c1ccc(F)cc1)c1cc(C(F)(F)F)cc(C(F)(F)F)c1`, the Potency result in assay [1] and in assay [2] was “inactive” each time. Further, the Potency in assay [4] is 21.1 µM (active).
Take `CC(CC1c2ccccc2CCc2ccccc21)CN(C)C` (stereo not drawn): the Potency result in assay [1], in assay [2], in assay [3] and in assay [5] was “inactive” in each case.
Regarding `O=C1[C@@H]2[C@H]3CC[C@H](C3)[C@@H]2C(=O)N1CCCCN1CCN(c2ncccn2)CC1`, the Potency entry in assay [1], in assay [2], in assay [4] and in assay [5] was “inactive” each time.
Turning to `CC(NC(CCc1ccccc1)C(=O)O)C(=O)N1C(=O)N(C)CC1C(=O)O` (stereo not drawn), the Potency entry in assay [1], in assay [2], in assay [4] and in assay [5] was “inactive” each time.
For the compound `CCO[C@H](Cc1ccc(OCCc2ccc(OS(C)(=O)=O)cc2)cc1)C(=O)O`, the Potency result in assay [1], in assay [2], in assay [4] and in assay [5] was “inactive” throughout.
Turning to `CCC(=O)O[C@H]1[C@H](O[C@@H]2[C@@H](C)[C@H](O[C@H]3C[C@@](C)(OC)[C@@H](O)[C@H](C)O3)[C@@H](C)C(=O)O[C@H](CC)[C@@](C)(O)[C@H](O)[C@@H](C)C(=O)[C@H](C)C[C@@]2(C)O)O[C@H](C)C[C@@H]1N(C)C`, the Potency result in assay [1], in assay [2], in assay [4] and in assay [5] was “inactive” each time.
`CCOc1ncc(F)c(=O)[nH]1`: the Potency result in assay [1], in assay [2] and in assay [4] was “inactive” each time.
Take `O=C(O)C(=O)Nc1cccc(-c2nn[nH]n2)c1`: the Potency entry in assay [1], in assay [2], in assay [4] and in assay [5] was “inactive” throughout.
Take `CC(C)=CCC/C(C)=C/CC/C(C)=C/C(=O)OCC(=O)[C@@]1(O)CC[C@H]2[C@@H]3CCC4=CC(=O)C=C[C@]4(C)[C@H]3[C@@H](O)C[C@@]21C`: the Potency entry in assay [1], in assay [2] and in assay [5] was “inactive” throughout. Besides, the Potency in assay [4] is 13.3 µM (active).
For `CN1CCC(=C2c3ccccc3CCc3cccnc32)CC1`, the Potency entry in assay [1], in assay [2] and in assay [4] was “inactive” throughout.
In the case of `c1ccc(C(O[C@H]2CCCN(CCc3ccc4c(c3)OCO4)C2)c2ccccc2)cc1`, the Potency result in assay [1], in assay [2], in assay [3] and in assay [5] was “inactive” in each case.
For `Cc1ncc(CO)c(CO)c1O`, the Potency entry in assay [1], in assay [2], in assay [4] and in assay [5] was “inactive” each time.
In the case of `CC(=O)Nc1ccc(S(=O)(=O)Nc2cc(C)on2)cc1`, the Potency result in assay [1], in assay [2], in assay [4] and in assay [5] was “inactive” in each case.
Turning to `O=C(COCCOCCOCC(=O)Nc1c(I)cc(I)c(C(=O)O)c1I)Nc1c(I)cc(I)c(C(=O)O)c1I`, the Potency result in assay [1], in assay [2] and in assay [4] was “inactive” each time.
Regarding `CCC[C@H](N[C@@H](C)C(=O)N1[C@H](C(=O)O)C[C@@H]2CCCC[C@@H]21)C(=O)OCC`, the Potency result in assay [1], in assay [2] and in assay [4] was “inactive” throughout.
For `O=C(OCCN1CCOCC1)c1cccnc1Nc1cccc(C(F)(F)F)c1`, the Potency result in assay [1], in assay [2], in assay [4] and in assay [5] was “inactive” in each case.
On to `O=C(O)c1[nH]n(-c2ccc(S(=O)(=O)O)cc2)c(=O)c1N=Nc1ccc(S(=O)(=O)O)cc1`, for which the Potency entry in assay [1], in assay [2], in assay [4] and in assay [5] was “inactive” each time.
In the case of `CC(C(=O)O)c1ccc(/C=C2\CCCCC2=O)cc1` (stereo not drawn), the Potency result in assay [1], in assay [2], in assay [4] and in assay [5] was “inactive” throughout.
